Reference: the supplement of paper PMC8728848
Shown is part of a subset that was picked to be rich in the strongest signals.

Columns and labels:
Assay in all cases: glycan array binding signal (z-score within array); higher = stronger binding
Conditions in all cases: glycan notation: IUPAC condensed, linker removed
[1] = biological target: Fuc(a1-2)Gal(b1-3)GlcNAc(b1-2)Man(a1-3)[Fuc(a1-2)Gal(b1-3)GlcNAc(b1-2)Man(a1-6)]Man(b1-4)GlcNAc(b1-4)GlcNAc
How it was run: (§1)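 Glycan array binding is given as a within-array Z-score, which can be read as non-binding when negative. The arrays, 3228 of them, came from the Consortium for Functional Glycomics database and were retained only where the protein sequence was available. Z-scores were averaged across arrays of the same protein sequence at different concentrations or buffers and across linkers.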

[2] = biological target: Fuc(a1-2)Gal(b1-4)GlcNAc
How it was run: as §1

[3] = biological target: Fuc(a1-2)Gal(b1-4)GlcNAc(b1-2)[Fuc(a1-2)Gal(b1-4)GlcNAc(b1-4)]Man(a1-3)[Fuc(a1-2)Gal(b1-4)GlcNAc(b1-2)Man(a1-6)]Man(b1-4)GlcNAc(b1-4)GlcNAc
How it was run: as §1

[4] = biological target: Fuc(a1-2)Gal(b1-4)[Fuc(a1-3)]GlcNAc(b1-2)[Fuc(a1-2)Gal(b1-4)[Fuc(a1-3)]GlcNAc(b1-4)]Man(a1-3)[Fuc(a1-2)Gal(b1-4)[Fuc(a1-3)]GlcNAc(b1-2)Man(a1-6)]Man(b1-4)GlcNAc(b1-4)GlcNAc
How it was run: as §1

[5] = biological target: Fuc(a1-2)[GalNAc(a1-3)]Gal(b1-4)[Fuc(a1-3)]GlcNAc
How it was run: as §1

[6] = biological target: Fuc(a1-3)[Gal(b1-4)]GlcNAc
How it was run: as §1

[7] = biological target: Fuc(a1-3)[Gal(b1-4)]GlcNAc(b1-2)Man(a1-3)[Fuc(a1-3)[Gal(b1-4)]GlcNAc(b1-2)Man(a1-6)]Man(b1-4)GlcNAc(b1-4)GlcNAc
How it was run: as §1

[8] = biological target: Gal(a1-3)Gal(b1-4)GlcNAc
How it was run: as §1

[9] = biological target: Gal(a1-3)Gal(b1-4)[Fuc(a1-3)]GlcNAc
How it was run: as §1

[10] = biological target: Gal(b1-3)Gal
How it was run: as §1

[11] = biological target: Gal(b1-4)GlcNAc(b1-2)Man(a1-3)[Man(a1-6)]Man(b1-4)GlcNAc(b1-4)GlcNAc
How it was run: as §1

[12] = biological target: Gal(b1-4)GlcNAc(b1-3)[GlcNAc(b1-6)]Gal(b1-4)GlcNAc
How it was run: as §1

[13] = biological target: Gal(b1-4)GlcNAc(b1-6)GalNAc
How it was run: as §1

[14] = biological target: Gal(b1-6)Gal
How it was run: as §1

[15] = biological target: Gal6S(b1-4)Glc6S
How it was run: as §1

[16] = biological target: GalNAc(a1-3)GalNAc
How it was run: as §1

[17] = biological target: GlcA(b1-3)GlcNAc
How it was run: as §1

[18] = biological target: GlcNAc(b1-3)Gal(b1-3)GalNAc
How it was run: as §1

[19] = biological target: GlcNAc(b1-3)[GlcNAc(b1-6)]Gal(b1-4)GlcNAc
How it was run: as §1

[20] = biological target: GlcNAc(b1-3)[GlcNAc(b1-6)]GalNAc
How it was run: as §1

[21] = biological target: Man(a1-2)Man(a1-3)Man
How it was run: as §1

[22] = biological target: Man(b1-4)GlcNAc
How it was run: as §1

[23] = biological target: Neu5Ac(a2-3)Gal(b1-3)GalNAc6S
How it was run: as §1

[24] = biological target: Neu5Ac(a2-3)Gal(b1-3)GlcNAc
How it was run: as §1

[25] = biological target: Neu5Ac(a2-3)Gal(b1-3)[Neu5Ac(a2-3)Gal(b1-4)]GlcNAc
How it was run: as §1

[26] = biological target: Neu5Ac(a2-3)Gal(b1-3)[Neu5Ac(a2-6)]GalNAc
How it was run: as §1

[27] = biological target: Neu5Ac(a2-3)Gal(b1-4)GlcNAc(b1-2)Man
How it was run: as §1

[28] = biological target: Neu5Ac(a2-3)Gal(b1-4)GlcNAc6S
How it was run: as §1

[29] = biological target: Neu5Ac(a2-3)Gal(b1-4)[Fuc(a1-3)]GlcNAc(b1-3)Gal(b1-4)[Fuc(a1-3)]GlcNAc(b1-3)Gal(b1-4)[Fuc(a1-3)]GlcNAc
How it was run: as §1

[30] = biological target: Neu5Ac(a2-3)Gal6S(b1-4)GlcNAc
How it was run: as §1

[31] = biological target: Neu5Ac(a2-3)[Neu5Ac(a2-6)]GalNAc
How it was run: as §1

[32] = biological target: Neu5Ac(a2-6)GalNAc(b1-4)GlcNAc6S
How it was run: as §1

[33] = biological target: Neu5Ac9Ac(a2-3)Gal(b1-4)GlcNAc
How it was run: as §1

B1: SpnanA (Streptococcus pneumoniae), P62575 (protein)
chain: MVIEKEDVETNASNGQRVDLSSELDKLKKLENATVHMEFKPDAKAPAFYNLFSVSSATKKDEYFTMAVYNNTATLEGRGSDGKQFYNNYNDAPLKVKPGQWNSVTFTVEKPTAELPKGRVRLYVNGVLSRTSLRSGNFIKDMPDVTHVQIGATKRANNTVWGSNLQIRNLTVYNRALTPEEVQKRS
Q: What does the source list for B1?
A: glycan array binding signal (z-score) [1]: -0.237; glycan array binding signal (z-score) [2]: -0.29; glycan array binding signal (z-score) [3]: -0.131; glycan array binding signal (z-score) [4]: -0.066; glycan array binding signal (z-score) [5]: 0.018; glycan array binding signal (z-score) [6]: -0.28; glycan array binding signal (z-score) [7]: -0.169; glycan array binding signal (z-score) [8]: -0.256; glycan array binding signal (z-score) [9]: -0.262; glycan array binding signal (z-score) [10]: -0.211; glycan array binding signal (z-score) [11]: 0.687; glycan array binding signal (z-score) [12]: -0.29; glycan array binding signal (z-score) [13]: -0.295; glycan array binding signal (z-score) [14]: -0.199; glycan array binding signal (z-score) [15]: -0.104; glycan array binding signal (z-score) [16]: -0.233; glycan array binding signal (z-score) [17]: 6.22; glycan array binding signal (z-score) [18]: -0.164; glycan array binding signal (z-score) [19]: -0.211; glycan array binding signal (z-score) [20]: -0.222; glycan array binding signal (z-score) [21]: -0.228; glycan array binding signal (z-score) [22]: -0.307; glycan array binding signal (z-score) [23]: 3.01; glycan array binding signal (z-score) [24]: 3.08; glycan array binding signal (z-score) [25]: 6.34; glycan array binding signal (z-score) [26]: 3.24; glycan array binding signal (z-score) [27]: 2.64; glycan array binding signal (z-score) [28]: 3.89; glycan array binding signal (z-score) [29]: -0.268; glycan array binding signal (z-score) [30]: 2.91; glycan array binding signal (z-score) [31]: 2.61; glycan array binding signal (z-score) [32]: -0.062; glycan array binding signal (z-score) [33]: -0.089
